Reference: PubChem BioAssay (NCATS)
Inconclusive results are not listed. The source made the active and inactive calls. Calls come from the whole dose curve; as a rule, active = well fitted cell-killing curve with a large enough effect; inconclusive = small, poorly fitted or top-dose-only effect; inactive = flat fitted curve, though single readings scatter.

assay: Cell Viability - LYMP2-024 (AID 988); details: LYMP2-024 lymphoblastoid cell viability; series mostly up to 92.2 µM; activity change, negative = cytotoxicity: at the top concentration; note: nearly all actives have a fitted effect of over 60% in size;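 for activity change, negative = cytotoxicity: plate controls were DMSO only for no effect and 92 µM tetraoctylammonium bromide for full effect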
Description: NIH Chemical Genomics Center [NCGC]
NIH Molecular Libraries Screening Centers Network [MLSCN]
National Institutes of Environmental Health Sciences [NIEHS]
National Toxicology Program [NTP]
We have developed a 1536-well cell-based assay for quantitative high throughput screening (qHTS) against a number of cell lines to determine in vitro cytotoxicity of small molecules. This particular assay uses a human lymphoblastoid cell line (LYMP2-024) purchased from Coriell Institute for Medical Research.
NCGC Assay Protocol Summary:
The CellTiter-Glo luminescent cell viability assay (Promega) is a homogeneous method to measure the number of viable cells in culture. The end point readout of this assay is based on quantitation of intracellular ATP, an indicator of metabolic activity, using the luciferase reaction. Luciferase catalyzes the oxidation of beetle Luciferin to oxyluciferin and light in the presence of ATP. The luminescent signal is proportional to amount of ATP present.
Using the CellTiter-Glo luminescent cell viability assay, the amount of cellular ATP was measured in the lymphoblastoid cell line with complete culture medium following compound treatment for 24 hours. The assay was performed in opaque white Kalypsys 1536-well plates. In the screen, tetraoctylammonium bromide was used as positive control. Library compounds were measured for their ability to cause acute toxicity in the cell line, as reflected by a decrease in intracellular ATP levels, in a concentration-dependent manner. […] AC50 values were determined from concentration-response data modeled with the standard Hill equation.
qHTS protocol for CellTiter Glo lymphoblastoid cellular assay
[Step] [Parameter] [Value] [Description]
1. Reagent; 5 uL; 2500 lymphoblastoid cells/well
2. Time; 5 hr; 37 C incubation
4. Controls; 23 nL; Tetraoctylammonium bromide 6.4pM to 92 uM
5. Time; 24 hr; 37 C incubation
6. Reagent; 5 uL; CellTiter Glo reagent
7. Time; 30 min; Room Temperature
8. Detection; Luminescence; Viewlux plate reader
Keywords: cell viability, cytotoxicity, lymphoblastoid cell line, luminescence, NTPHTS, NTPHTS_NCGC, NIEHS, DSSTox, MLSMR, MLSCN, NIH Roadmap, qHTS, NCGC
Potency is the fitted concentration of half-maximal effect.

Row | Compound | activity change, negative = cytotoxicity | Potency
1 | O=C(O)/C=C\C(=O)O | -9.18% (inactive) | 
2 | O=C(O)c1cc(O)c(O)c(O)c1 | -17.5% (inactive) | 
3 | CN(C)CCC(c1ccc(Cl)cc1)c1ccccn1 (centres undefined) | -19.4% (inactive) | 
4 | Nc1nc2ccc([N+](=O)[O-])cc2s1 | -19.5% (inactive) | 
5 | Nc1ccc(O)c(C(=O)O)c1 | -2.35% (inactive) | 
6 | CCCCCCCCCCCCCCCCCC(=O)O | -9.99% (inactive) | 
7 | c1cnc2c(c1)ccc1cccnc12 |  | 12.6 µM (active)
8 | NCCO | -9.05% (inactive) | 
9 | CN(C)c1ccc(C(=C2C=CC(=[N+](C)C)C=C2)c2ccccc2)cc1 |  | 0.199 µM (active)
10 | CC1(C)S[C@@H]2[C@H](NC(=O)[C@H](N)c3ccccc3)C(=O)N2[C@H]1C(=O)O | -3.49% (inactive) | 
11 | CCCOC(=O)c1ccc(O)cc1 |  | inactive
12 | Nc1ccc([N+](=O)[O-])cc1O | -8.1% (inactive) | 
13 | COc1cc(/C=C/C(=O)CC(=O)/C=C/c2ccc(O)c(OC)c2)ccc1O |  | 25.1 µM (active)
14 | c1ccc2sc(SSc3nc4ccccc4s3)nc2c1 | -9.78% (inactive) | 
15 | CN(C)c1ccc(N=NS(=O)(=O)O)cc1 | -19.7% (inactive) | 
16 | CC(C)NCC(O)COc1cccc2ccccc12 (centres undefined) | -10.4% (inactive) | 
17 | O=c1cc(-c2ccccc2)oc2ccccc12 | -21.6% (inactive) | 
18 | C#C[C@]1(O)CC[C@H]2[C@@H]3CCc4cc(O)ccc4[C@H]3CC[C@@]21C | -22.2% (inactive) | 
19 | Nc1ccc(O)c([N+](=O)[O-])c1 | -21.4% (inactive) | 
20 | COc1cc(CNC(=O)CCCC/C=C/C(C)C)ccc1O | -12.4% (inactive) | 
21 | N=C1N=C(N)c2cc3ccccc3cc21 |  | 39.8 µM (active)
22 | S=c1[nH]c2ccccc2s1 | -16.3% (inactive) | 
23 | O=C1CN(/N=C/c2ccc([N+](=O)[O-])o2)C(=O)N1 | -22.4% (inactive) | 
24 | CN1CCC[C@H]1c1cccnc1 | -11% (inactive) | 
